Results on 28 molecules are retold here after PubChem BioAssay (EPA / NIEHS).

Where a structure was tested more than once in an assay, its records may differ in their call. Calls of active or inactive are those of the source. Rule for the calls: active = hit-call score of the fitted dose curve at least 0.9, where 1 is the maximum; inactive = score below 0.9.

Chain of Cellular tumor antigen p53 (Homo sapiens) (P04637 whole entry, looked up): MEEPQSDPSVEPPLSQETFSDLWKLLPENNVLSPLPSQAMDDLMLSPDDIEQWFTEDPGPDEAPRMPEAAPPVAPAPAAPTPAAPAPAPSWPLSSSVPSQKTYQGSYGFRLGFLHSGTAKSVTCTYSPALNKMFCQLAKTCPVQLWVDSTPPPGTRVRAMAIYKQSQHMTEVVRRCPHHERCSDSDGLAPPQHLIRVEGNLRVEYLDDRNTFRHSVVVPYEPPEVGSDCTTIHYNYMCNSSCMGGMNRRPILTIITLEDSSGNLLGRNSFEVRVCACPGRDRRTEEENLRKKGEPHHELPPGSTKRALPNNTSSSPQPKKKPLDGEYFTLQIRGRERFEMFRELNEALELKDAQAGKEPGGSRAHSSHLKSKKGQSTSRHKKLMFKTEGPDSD

System in the first experiment: not listed separately
The experiment can be described thus: ATG_Oct_MLP_CIS: Attagene CIS-FACTORIAL HepG2 Assay for human Octamer-Binding Transcription Factor (Oct) (AID 2282993). Particulars: HepG2 Attagene cis-factorial Oct reporter, mRNA; actives raise or lower the signal. In outline:
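Multiplexed cis-reporter assay in human liver HepG2 cells, 24 h incubation. Reporter RNA amplified and labelled, then resolved by capillary electrophoresis; DMSO serves as negative control and baseline.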
A word on the AC50: it is the concentration giving half of the maximal activity seen. Consider `ClC1=C(Cl)C2(Cl)C3C(Cl)C=CC3C1(Cl)C2(Cl)Cl` (stereo unspecified), for which the AC50 was 149 µM (active).

For the molecule `CC(C)(OOC(C)(C)c1ccccc1)c1ccccc1`, the AC50 is 59.6 µM (active).

For `c1ccc(NNc2ccccc2)cc1`, the outcome was inactive.

As to `O=[N+]([O-])c1ccc(Oc2ccc(Cl)cc2Cl)cc1`, the outcome was inactive.

With `O=C(N[C@H](c1ccccc1)[C@@H]1CN2CCC1CC2)c1c(Cl)ccc(C(F)(F)F)c1Cl`, the result was inactive.

For `CC(C)(C)C(O)(CCc1ccc(Cl)cc1)Cn1cncn1` (stereo unspecified), the molecule was called inactive.

The target in another experiment is Cellular tumor antigen p53 (Homo sapiens) (UniProt P04637). The experiment can be described thus: ATG_p53_CIS: Attagene CIS-FACTORIAL HepG2 Assay for human p53 Transcription Factor (AID 2282994). To be noted: HepG2 p53 cis-element reporter, Attagene mRNA; actives raise or lower the signal. In outline:
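Transiently transfected HepG2 (multiple cis reporter transcription units); exposure 24 h; reporter RNA via RT-PCR, 6-FAM extension, 2 h HpaI digest at 37 C, CE detection; DMSO baseline.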
Consider `CCCCCOC(=O)c1ccccc1C(=O)OCCCCC`, for which the molecule was classed as inactive.

As for `c1ccc(C2CO2)cc1` (stereo unspecified), the call was inactive.

In the case of `Brc1ccc(Oc2ccccc2)cc1`, the molecule was classed as inactive.

On to `[Cl-].[Cl-].[Hg+2]`, for which the AC50 is 55.4 µM (active).

Regarding `CN(C)[C@@H]1C(=O)C(C(N)=O)=C(O)[C@@]2(O)C(=O)C3=C(O)c4c(O)cccc4[C@@](C)(O)[C@H]3C[C@@H]12`, the result was inactive.

Consider `Oc1ccc2ccc3cccc4ccc1c2c34`, for which the molecule was classed as inactive.

In the case of `[As]#[In]`, the result was inactive.

In the case of `ClCCOCCCl`, the molecule was called inactive.

For `CN(C)C(=O)Nc1ccc(Cl)cc1`, the molecule was called inactive.

Regarding `Cn1cc(-c2ccccc2)c(=O)c(-c2cccc(C(F)(F)F)c2)c1`, the outcome was inactive.

As to `CC(C)N(Cc1ccccc1)C(=O)C(C)(C)C`, the result was inactive.

`CNC(=O)Oc1cccc2c1OC(C)(C)C2`: the result was inactive.

With `CN(C)c1ccccc1`, the molecule was called inactive.

Regarding `CN(C)c1ccc(C(=O)c2ccc(N(C)C)cc2)cc1`, the outcome was inactive.

As to `O=C(O)C1C2CCC(O2)C1C(=O)O` (stereo unspecified), the AC50 is 100 µM (active).

Regarding `CCCCCCCCn1sccc1=O`, the concentration at half-maximal activity (AC50) was 19.9 µM (active).

On to `c1ccc(N=Nc2ccccc2)cc1`, for which the outcome was inactive.

With `ClC1=C(Cl)C2(Cl)C3C(Cl)C=CC3C1(Cl)C2(Cl)Cl` (stereo unspecified), the AC50 is 100 µM (active).

With `CC(C)(OOC(C)(C)c1ccccc1)c1ccccc1`, the result was inactive.

For `c1ccc(NNc2ccccc2)cc1`, the outcome was inactive.

As for `O=[N+]([O-])c1ccc(Oc2ccc(Cl)cc2Cl)cc1`, the molecule was classed as inactive.

Take `O=C(N[C@H](c1ccccc1)[C@@H]1CN2CCC1CC2)c1c(Cl)ccc(C(F)(F)F)c1Cl`: the outcome was inactive.

On to `CC(C)(C)C(O)(CCc1ccc(Cl)cc1)Cn1cncn1` (stereo unspecified), for which the molecule was called inactive.

Read-out in a further experiment: not listed separately
Briefly: BSK_3C_TissueFactor: BioMAP Diversity Plus: 3C Assay for Tissue Factor Biomarker Activity (AID 2282997). To be noted: BioMAP 3C HUVEC, tissue factor biomarker readout; actives raise or lower the signal. In outline: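 After a 24 h chemical exposure of primary human umbilical vein endothelial cells, Tissue Factor levels were quantified by ELISA.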
In the case of `CCCCCOC(=O)c1ccccc1C(=O)OCCCCC`, the result was inactive.

Consider `c1ccc(C2CO2)cc1` (stereo unspecified), for which the result was inactive.

Turning to `Clc1ccccc1Cl`, the outcome was inactive.

As to `Brc1ccc(Oc2ccccc2)cc1`, the result was inactive.

With `[Cl-].[Cl-].[Hg+2]`, the AC50 was 34.8 µM (active).

In the case of `CN(C)[C@@H]1C(=O)C(C(N)=O)=C(O)[C@@]2(O)C(=O)C3=C(O)c4c(O)cccc4[C@@](C)(O)[C@H]3C[C@@H]12`, the result was inactive.

Consider `Oc1ccc2ccc3cccc4ccc1c2c34`, for which the AC50 is 32.6 µM (active).

`[As]#[In]`: the outcome was inactive.

In the case of `ClCCOCCCl`, the outcome was inactive.

With `CN(C)C(=O)Nc1ccc(Cl)cc1`, the outcome was inactive.

For `CCNS(=O)(=O)C(F)(F)C(F)(F)C(F)(F)C(F)(F)C(F)(F)C(F)(F)C(F)(F)C(F)(F)F`, the result was inactive.

For `O=[N+]([O-])C(Br)(CO)CO`, the AC50 is 27.1 µM (active).

Turning to `Cn1cc(-c2ccccc2)c(=O)c(-c2cccc(C(F)(F)F)c2)c1`, the result was inactive.

As for `CC(C)N(Cc1ccccc1)C(=O)C(C)(C)C`, the outcome was inactive.

In the case of `O=C(Nc1ccccc1)c1ccccc1I`, the result was inactive.

On to `C[C@]12C=CC3=C4CCC(=O)C=C4CC[C@H]3[C@@H]1CC[C@@H]2O`, for which the outcome was inactive.

As to `CNC(=O)Oc1cccc2c1OC(C)(C)C2`, the result was inactive.

Regarding `CN(C)c1ccccc1`, the result was inactive.

For `CN(C)c1ccc(C(=O)c2ccc(N(C)C)cc2)cc1`, the result was inactive.

As to `O=C(O)C1C2CCC(O2)C1C(=O)O` (stereo unspecified), the result was inactive.

On to `CCCCCCCCn1sccc1=O`, for which the AC50 is 11.7 µM (active).

Consider `c1ccc(N=Nc2ccccc2)cc1`, for which the result was inactive.

Consider `ClC1=C(Cl)C2(Cl)C3C(Cl)C=CC3C1(Cl)C2(Cl)Cl` (stereo unspecified), for which the AC50 was 26.9 µM (active).

`CC(C)(OOC(C)(C)c1ccccc1)c1ccccc1`: the AC50 is 29 µM (active).

For `c1ccc(NNc2ccccc2)cc1`, the result was inactive.

As to `O=[N+]([O-])c1ccc(Oc2ccc(Cl)cc2Cl)cc1`, the result was inactive.

In the case of `O=C(N[C@H](c1ccccc1)[C@@H]1CN2CCC1CC2)c1c(Cl)ccc(C(F)(F)F)c1Cl`, the outcome was inactive.

For `CC(C)(C)C(O)(CCc1ccc(Cl)cc1)Cn1cncn1` (stereo unspecified), the result was inactive.

Read-out in another experiment: not listed separately
Briefly: BSK_3C_uPAR: BioMAP Diversity Plus: 3C Assay for Urokinase-type plasminogen activator receptor (uPAR) Biomarker Activity (AID 2282998). To be noted: BioMAP 3C HUVEC, uPAR biomarker ELISA; actives raise or lower the signal. In outline:
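Dose primary human umbilical vein endothelial cells, incubate 24 h, measure cell-surface uPAR by ELISA, then fit the signal in both directions against the DMSO negative control.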
A general note: An ELISA detects its analyte on a solid surface through an enzyme-linked reagent.
Take `CCCCCOC(=O)c1ccccc1C(=O)OCCCCC`: the result was inactive.

For `c1ccc(C2CO2)cc1` (stereo unspecified), the result was inactive.

On to `Clc1ccccc1Cl`, for which the outcome was inactive.

Turning to `Brc1ccc(Oc2ccccc2)cc1`, the result was inactive.

`[Cl-].[Cl-].[Hg+2]`: the AC50 is 34.1 µM (active).

For `CN(C)[C@@H]1C(=O)C(C(N)=O)=C(O)[C@@]2(O)C(=O)C3=C(O)c4c(O)cccc4[C@@](C)(O)[C@H]3C[C@@H]12`, the result was inactive.

As to `Oc1ccc2ccc3cccc4ccc1c2c34`, the half-maximal activity concentration (AC50) was 22.3 µM (active).

As for `[As]#[In]`, the result was inactive.

For the molecule `ClCCOCCCl`, the result was inactive.

Take `CN(C)C(=O)Nc1ccc(Cl)cc1`: the result was inactive.

In the case of `CCNS(=O)(=O)C(F)(F)C(F)(F)C(F)(F)C(F)(F)C(F)(F)C(F)(F)C(F)(F)C(F)(F)F`, the AC50 is 19.6 µM (active) and the result was inactive.

Regarding `O=[N+]([O-])C(Br)(CO)CO`, the AC50 is 30.5 µM (active).

With `Cn1cc(-c2ccccc2)c(=O)c(-c2cccc(C(F)(F)F)c2)c1`, the result was inactive.

For the molecule `CC(C)N(Cc1ccccc1)C(=O)C(C)(C)C`, the outcome was inactive.

On to `O=C(Nc1ccccc1)c1ccccc1I`, for which the result was inactive.

In the case of `C[C@]12C=CC3=C4CCC(=O)C=C4CC[C@H]3[C@@H]1CC[C@@H]2O`, the AC50 was 7.23 µM (active).

Turning to `CNC(=O)Oc1cccc2c1OC(C)(C)C2`, the result was inactive.

With `CN(C)c1ccccc1`, the result was inactive.

Regarding `CN(C)c1ccc(C(=O)c2ccc(N(C)C)cc2)cc1`, the AC50 is 3.34 µM (active).

Turning to `O=C(O)C1C2CCC(O2)C1C(=O)O` (stereo unspecified), the result was inactive.

On to `CCCCCCCCn1sccc1=O`, for which the AC50 is 15.3 µM (active).

Turning to `c1ccc(N=Nc2ccccc2)cc1`, the result was inactive.

In the case of `ClC1=C(Cl)C2(Cl)C3C(Cl)C=CC3C1(Cl)C2(Cl)Cl` (stereo unspecified), the AC50 is 29.3 µM (active).

As to `CC(C)(OOC(C)(C)c1ccccc1)c1ccccc1`, the AC50 was 33.7 µM (active).

Turning to `c1ccc(NNc2ccccc2)cc1`, the outcome was inactive.

Regarding `O=[N+]([O-])c1ccc(Oc2ccc(Cl)cc2Cl)cc1`, the AC50 is 9.38 µM (active).

For the molecule `O=C(N[C@H](c1ccccc1)[C@@H]1CN2CCC1CC2)c1c(Cl)ccc(C(F)(F)F)c1Cl`, the AC50 is 17.7 µM (active).

`CC(C)(C)C(O)(CCc1ccc(Cl)cc1)Cn1cncn1` (stereo unspecified): the result was inactive.
